Data on 16 molecules can be found in PubChem BioAssay.

The nature of experiment [1]: stimulators of nuclear beta-catenin in C2C12, primary screen, imaging, WNT3A-conditioned medium, mouse C2C12, NPC library (AID 1117326; in the data active means nuclear beta-catenin stimulation mostly above about 4.2%, no sharp cut-off; inactive means mostly below about 10%; further: reference of the scale not given here). Particulars: stronger effect = higher value.
The nature of experiment [2]: stimulators of insulin release from INS-1E, primary screen, cell-based, 5 mM glucose, NPC library (AID 1117329;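 active means compound raises insulin release from rat beta cells at 5 mM glucose, no numeric limit stated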; further: reference of the scale not given here). Particulars: rat INS-1E insulin secretion, at 10 µM, stronger effect = higher value.
A short description of experiment [3]: growth inhibition of GSK3B-pretreated HCT116 cells – cell-based, CellTiter-Glo, 0.2 to 20 µM (AID 1117336;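 active means compounds lowering colon cancer cell viability after pretreatment blocking the GSK3B kinase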). The settings on record: HCT116 viability after GSK3B inhibitor, at 20 µM, stronger effect = higher value. On the technique in general: Cellular ATP, detected with luciferase, serves as a proxy for viable cell number.
Experiment [4] can be described thus: inhibition of endothelial tube formation, primary screen, imaging, VEGF stimulated, CD31 staining, tube area, NPC library (AID 1117340). Particulars: VEGF-stimulated ADSC/ECFC co-culture, at 10 µM, stronger effect = higher value.
A short description of experiment [5]: glucagon-like peptide 1 release enhancers, primary assay, NCI-H716 cell line, NPC library (AID 1117341;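 active means compound raises GLP1 secretion from the human gut endocrine cells, with no numeric limit stated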; further: reference of the scale not given here). The settings on record: NCI-H716 cells, at 10 µM, stronger effect = higher value.
Experiment [6] in a line: HCT116 colon cancer cell growth inhibition, primary screen, CellTiter-Glo luminescence, NPC library (AID 1117342;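 active means compounds that lower survival of HCT116 colon cancer cells in the luminescence readout, no numeric limit stated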). The settings on record: at 20 µM (top of the series).
Experiment [7] in a line: CellTiter-Glo luminescent readout of SW480 viability loss, NPC library primary (AID 1117343;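 active means compounds that lower viability of the colon cancer cells in the luminescence readout, with no numeric limit stated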). Particulars: CellTiter-Glo luminescence; at 20 µM (top of the series).
The nature of experiment [8]: decreased DLD-1 cellular survival, CellTiter-Glo luminescent readout, NPC compound collection, primary HTS (AID 1117346;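 active means compounds that lower survival of DLD-1 colon cancer cells in the luminescence readout, no cutoff given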). Particulars: DLD-1 viability, CellTiter-Glo luminescence; at 20 µM (top of the series).

The structures appear in SMILES notation. Activity calls are given as the source filed them.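 How the source made its calls, unless noted: active means compound that reduces growth-factor-driven endothelial tube area in a mixed cell culture, no cutoff stated; inactive means the rest.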

Take `O=S(c1cc(Cl)cc(Cl)c1O)c1cc(Cl)cc(Cl)c1O`: the nuclear beta-catenin stimulation is -0.5% (inactive) in experiment [1] (at 10 µM) and -1.3% in experiment [1] (stimulation, at 2 µM). The insulin secretion stimulation in experiment [2] was 4.7% (inactive). Further, in experiment [3], the viability decrease was 110% (active). Also, in experiment [4], the tube area decrease was 92.8% (active). Also, in experiment [5], the GLP1 secretion stimulation was 27.8% (active). For the same molecule, the inhibition of viability in experiment [6] was 112% (active). For the same molecule, the viability decrease (inhibition) in experiment [7] was 126% (active); in experiment [8] it was 101% (active).
For `C/C=C(/C(=C/C)c1ccc(OC(C)=O)cc1)c1ccc(OC(C)=O)cc1`, the nuclear beta-catenin stimulation is 18.1% (inactive) in experiment [1] (at 10 µM) and 2.9% in experiment [1] (stimulation, at 2 µM). Besides, the insulin secretion stimulation in experiment [2] is 1.65% (inactive). Besides, in experiment [3], the viability decrease was 108% (active). The tube area decrease in experiment [4] is 65.4% (active). Also, the GLP1 secretion stimulation in experiment [5] was 11.9% (inactive). For the same molecule, in experiment [6], the inhibition of viability was 108% (active). Also, the results for the viability decrease (inhibition) in experiment [7] and in experiment [8] were 129% (active) and 97.2% (active), respectively.
Consider `COC(=O)[C@H]1[C@H]2C[C@@H]3c4[nH]c5cc(OC)ccc5c4CCN3C[C@H]2C[C@@H](OC(=O)COc2ccc(OC)cc2)[C@@H]1OC`, for which the nuclear beta-catenin stimulation in experiment [1] (at 10 µM) is 3.2% (inactive); in experiment [1] (stimulation, at 2 µM), -0.2%. Besides, in experiment [2], the insulin secretion stimulation is -1.2% (inactive). Besides, the viability decrease in experiment [3] was 10.9% (inactive). Besides, the tube area decrease in experiment [4] is 9.6% (inactive). Moreover, the GLP1 secretion stimulation in experiment [5] was 8.5% (inactive). The inhibition of viability in experiment [6] was 33.6% (inactive). The viability decrease (inhibition) was -12.3% (inactive) in experiment [7] and 1.9% (inactive) in experiment [8].
`O=C1NC2CCCCN2C12CCN(CCCN1c3ccccc3CCc3ccc(Cl)cc31)CC2` (centres undefined): the nuclear beta-catenin stimulation is 13.1% (inactive) in experiment [1] (at 10 µM) and 0.1% in experiment [1] (stimulation, at 2 µM). In addition, the insulin secretion stimulation in experiment [2] is 3.85% (inactive). Moreover, the viability decrease in experiment [3] is 108% (active). In experiment [4], the tube area decrease was 89.4% (active). The GLP1 secretion stimulation in experiment [5] is 13.3% (inactive). In experiment [6], the inhibition of viability is 112% (active). Besides, the viability decrease (inhibition) is 128% (active) in experiment [7] and 101% (active) in experiment [8].
`CC(=O)/C=C/C=C1/C2CCC(C2)C1(C)C` (centres undefined): the nuclear beta-catenin stimulation in experiment [1] (at 10 µM) was 1.2% (inactive); in experiment [1] (stimulation, at 2 µM) it was 3.3%. In addition, the insulin secretion stimulation in experiment [2] was 0.6% (inactive). Also, the viability decrease in experiment [3] was -80% (inactive). For the same molecule, the tube area decrease in experiment [4] was -0.7% (inactive). Further, the GLP1 secretion stimulation in experiment [5] is 0.1% (inactive). The inhibition of viability in experiment [6] was -1.1% (inactive). In addition, the viability decrease (inhibition) is 27% (inactive) in experiment [7] and -15.2% (inactive) in experiment [8].
`Cc1cccc(C)c1NC(=O)CN1CCCCCC1`: the nuclear beta-catenin stimulation was -2% (inactive) in experiment [1] (at 10 µM) and 0.1% in experiment [1] (stimulation, at 2 µM). For the same molecule, the insulin secretion stimulation in experiment [2] was 1.9% (inactive). In addition, in experiment [3], the viability decrease is -6.6% (inactive). Further, the tube area decrease in experiment [4] is -7.7% (inactive). Further, the GLP1 secretion stimulation in experiment [5] was -1% (inactive). Also, the inhibition of viability in experiment [6] was -16.3% (inactive). Besides, the viability decrease (inhibition) in experiment [7] was 23.3% (inactive); in experiment [8], -8.2% (inactive).
For the molecule `CCCCCCn1c(=O)c2c(ncn2C)n(C)c1=O`, the nuclear beta-catenin stimulation is -0.5% (inactive) in experiment [1] (at 10 µM) and -2% in experiment [1] (stimulation, at 2 µM). Besides, the insulin secretion stimulation in experiment [2] was 1.5% (inactive). Besides, the viability decrease in experiment [3] was 1.6% (inactive). Further, in experiment [4], the tube area decrease was 10.5% (inactive). The GLP1 secretion stimulation in experiment [5] was 1.6% (inactive). Besides, the inhibition of viability in experiment [6] is 6.2% (inactive). For the same molecule, the viability decrease (inhibition) in experiment [7] is 15% (inactive); in experiment [8] it was -3.4% (inactive).
With `OCC=Cc1ccccc1`, the nuclear beta-catenin stimulation was -2.6% (inactive) in experiment [1] (at 10 µM) and -1% in experiment [1] (stimulation, at 2 µM). Besides, the insulin secretion stimulation in experiment [2] was 9.1% (inactive). Moreover, the viability decrease in experiment [3] was -8.2% (inactive). For the same molecule, in experiment [4], the tube area decrease is 0.4% (inactive). Moreover, in experiment [5], the GLP1 secretion stimulation was -1.9% (inactive). Moreover, the inhibition of viability in experiment [6] was -0.4% (inactive). The viability decrease (inhibition) in experiment [7] is -0.8% (inactive); in experiment [8] it was -7.9% (inactive).
For `O=c1[nH]sc2cc(Cl)ccc12`, the nuclear beta-catenin stimulation in experiment [1] (at 10 µM) was 15.5% (inactive); in experiment [1] (stimulation, at 2 µM), 7.8%. Further, in experiment [2], the insulin secretion stimulation is -2.7% (inactive). The viability decrease in experiment [3] is 58.1% (active). The tube area decrease in experiment [4] is 89.7% (active). Also, the GLP1 secretion stimulation in experiment [5] is 45% (active). Also, the inhibition of viability in experiment [6] was 20.5% (inactive). Moreover, the viability decrease (inhibition) is 157% (active) in experiment [7] and 63.5% (active) in experiment [8].
Take `Nc1ccc(S(=O)(=O)NCc2ccccc2)cc1`: the nuclear beta-catenin stimulation in experiment [1] (at 10 µM) was 0.8% (inactive); in experiment [1] (stimulation, at 2 µM), 1.8%. Further, in experiment [2], the insulin secretion stimulation was -2.5% (inactive). For the same molecule, the viability decrease in experiment [3] is -8.1% (inactive). In experiment [4], the tube area decrease was -5.2% (inactive). Also, the GLP1 secretion stimulation in experiment [5] was 0.6% (inactive). For the same molecule, the inhibition of viability in experiment [6] is -18.3% (inactive). Moreover, the viability decrease (inhibition) is 37.6% (inactive) in experiment [7] and 10.1% (inactive) in experiment [8].
As for `CC(CCc1ccc2c(c1)OCO2)NN` (centres undefined), the nuclear beta-catenin stimulation in experiment [1] (at 10 µM) is 0.2% (inactive); in experiment [1] (stimulation, at 2 µM), 0.2%. Besides, in experiment [2], the insulin secretion stimulation is -2.2% (inactive). Besides, the viability decrease in experiment [3] was 57.8% (active). Besides, in experiment [4], the tube area decrease is 23.7% (inactive). Besides, the GLP1 secretion stimulation in experiment [5] was 2.3% (inactive). In addition, the inhibition of viability in experiment [6] is 84.6% (active). In addition, the viability decrease (inhibition) in experiment [7] is 97.6% (active); in experiment [8] it was 17.7% (inactive).
For the molecule `CCOC(=O)Cn1cccc1-c1nc(-c2ccc(OC)cc2)c(-c2ccc(OC)cc2)s1`, the nuclear beta-catenin stimulation is -0.6% (inactive) in experiment [1] (at 10 µM) and -1.4% in experiment [1] (stimulation, at 2 µM). Moreover, in experiment [2], the insulin secretion stimulation was 1.9% (inactive). For the same molecule, the viability decrease in experiment [3] is 35.5% (inactive). Further, the tube area decrease in experiment [4] was 6.7% (inactive). Also, in experiment [5], the GLP1 secretion stimulation is -0.1% (inactive). For the same molecule, in experiment [6], the inhibition of viability is 46% (inactive). For the same molecule, the viability decrease (inhibition) was 88.2% (active) in experiment [7] and 77.5% (active) in experiment [8].
For the molecule `CC(C)=CCOc1ccc(/C=C/C(=O)c2ccc(OCC=C(C)C)cc2OCC(=O)O)cc1`, the nuclear beta-catenin stimulation in experiment [1] (at 10 µM) was 10.1% (inactive); in experiment [1] (stimulation, at 2 µM), -0.2%. Also, the insulin secretion stimulation in experiment [2] is 0.6% (inactive). For the same molecule, in experiment [3], the viability decrease was 99.2% (active). In addition, the tube area decrease in experiment [4] was 108% (active). Moreover, in experiment [5], the GLP1 secretion stimulation is -0.1% (inactive). The inhibition of viability in experiment [6] was 99.6% (active). The viability decrease (inhibition) in experiment [7] and in experiment [8] was 102% (active) throughout.
`CCCOC(=O)c1cc(O)c(O)c(O)c1`: the nuclear beta-catenin stimulation in experiment [1] (at 10 µM) was 4.2% (inactive); in experiment [1] (stimulation, at 2 µM), 1.9%. Also, the insulin secretion stimulation in experiment [2] is -1.6% (inactive). Also, the viability decrease in experiment [3] was 43.1% (inactive). The tube area decrease in experiment [4] is 71.3% (active). Besides, the GLP1 secretion stimulation in experiment [5] was -2.1% (inactive). In experiment [6], the inhibition of viability was 35.1% (inactive). For the same molecule, the viability decrease (inhibition) is 78.3% (active) in experiment [7] and 58.4% (active) in experiment [8].
As to `CC(=O)Nc1ccc(S(=O)(=O)Nc2cc(C)on2)cc1`, the nuclear beta-catenin stimulation is 1.7% (inactive) in experiment [1] (at 10 µM) and 0.3% in experiment [1] (stimulation, at 2 µM). The insulin secretion stimulation in experiment [2] is 0.5% (inactive). Also, the viability decrease in experiment [3] is -7% (inactive). The tube area decrease in experiment [4] was -15.5% (inactive). Moreover, the GLP1 secretion stimulation in experiment [5] was 0.1% (inactive). For the same molecule, the inhibition of viability in experiment [6] is 0.8% (inactive). The figures for the viability decrease (inhibition) in experiment [7] and in experiment [8] were -14.4% (inactive) and 2% (inactive), respectively.
Turning to `CN1CC(=O)NC1=N`, the nuclear beta-catenin stimulation was -0.7% (inactive) in experiment [1] (at 10 µM) and 1.5% in experiment [1] (stimulation, at 2 µM). The insulin secretion stimulation in experiment [2] is 4.1% (inactive). The viability decrease in experiment [3] was -24% (inactive). The tube area decrease in experiment [4] was 21.3% (inactive). Also, the GLP1 secretion stimulation in experiment [5] was 0.9% (inactive). The inhibition of viability in experiment [6] is -3.43% (inactive). Besides, the viability decrease (inhibition) in experiment [7] is -155% (inactive); in experiment [8], -6.6% (inactive).
